According to PubChem BioAssay (NCATS):
Where “and” joins values, the source holds several entries; their conditions need not be identical. Equal values may be shown once. Records with an inconclusive call do not appear. Calls of active or inactive are those of the source. Calls come from the whole dose curve.

assay: Primary qHTS to identify inhibitors of SARS-CoV-2 cell entry (AID 1645846); settings: SARS-CoV-2 pseudovirus cell entry assay, luminescence; activity change, negative = inhibition: at 57.1 µM (top of the series) unless noted; series mostly up to 57.1 µM; note: nearly all actives have a fitted effect of over 45% in size
Source text: Assay Provider: Wei Zheng, Ph.D.
National Center for Advancing Translational Sciences, National Institute of Health, Rockville, MD.
SARS-CoV-2 spike protein, within the viral envelope, mediates viral attachment and infection of host cells. The SARS-CoV-2 spike protein specifically binds to the host receptor ACE2 (Angiotensin-converting enzyme 2). This interaction promotes endocytosis of the viral particle, additional events lead to viral-host cell membrane fusion and release of the viral contents, allowing viral replication.
While SARS-CoV-2 requires BSL-3 facilities for live virus work, pseudotyped partices (PP) that incorporate SARS-CoV-2 spike proteins without replication elements could facilitate studies on viral entry mechanisms in a BSL-2 setting. This PP cell entry assay could also enable screening of small molecule compound libraries in BSL-2 setting to identify inhibitors of SARS-CoV-2 cell entry.
PROTOCOL TABLE (format as described by Inglese J, Shamu CE and Guy RK. 2007)
SEQUENCE No. (e.g., 1, 2, 3, etc.); […] (e.g., Cells, Incubation, Reagent, etc.); VALUE and DESCRIPTION.
1. Cells. Seed 1500 HEK293-ACE2 cells (Expi293F with stable expression of human ACE2) in 2 uL/well media (DMEM, 10% FBS, 1x L-glutamine, 1x Pen/Strep, 1 ug/ml puromycin) in white 1536-well assay plates (Greiner #782073).
2. Incubation. Incubate at 37C with 5% CO2 overnight (~16 h).
3. Compounds. Dispense 23 nL/well compounds in DMSO via pin transfer.
4. Incubation. Incubate for 1 hr at 37C 5% CO2.
5. Reagent. Dispense 2 uL/well of SARS-CoV-2-S pseudotyped particles. [a] PPs are produced with murine leukemia virus pseudotyping. [b] SARS-CoV-2-S is Wuhan-Hu-1 sequence (BEI #NR-52420) with C-terminal 19 amino acid truncation.
6. Centrifuge. […]
7. Incubation. Incubate at for 48 hr at 37C 5% CO2
8. Centrifuge. Remove supernatant with gentle centrifugation using a Blue Washer (BlueCat Bio).
9. Reagent. Dispense 4 uL/well of Bright-Glo Luciferase detection reagent (Promega #E2620).
10. Incubation. Incubate for 5 min at room temperature.
11. Detection. Read luminescence signal (Viewlux plate reader, PerkinElmer). Data was normalized with wells containing SARS-CoV-2-S PP as 100%, and wells containing bald PP (no fusion protein) as 0%.
Potency is the fitted concentration of half-maximal effect.

| SMILES | activity change, negative = inhibition | outcome | Potency |
| --- | --- | --- | --- |
| O=C(OCCN1CCCCC1)C(O)(c1ccccc1)c1ccccc1 | -28.8% | – | – |
| C/C(O)=C(\C#N)C(=O)Nc1cc(Br)ccc1Br | -10.6% | – | – |
| Cc1ccccc1-n1c(CF)nc2ccc(N)cc2c1=O | -3.31% | – | – |
| O=c1[nH]cc(N(CCCl)CCCl)c(=O)[nH]1 | -21% [at 114 µM] | – | – |
| CCCCCCC(=O)O[C@H]1CC[C@H]2[C@@H]3CC[C@H]4CC(=O)C=C(C)[C@]4(C)[C@H]3CC[C@]12C | -7.93% | – | – |
| C[C@@H]([C@H](O)c1ccccc1)N(C)C | -34.9% | – | – |
| CC[N+](C)(CC)CCOC(=O)C(O)(c1ccccc1)c1ccccc1 | -7.01% | – | – |
| C[N+]1(C)CCCCC1COC(=O)C(O)(c1ccccc1)c1ccccc1 (stereo not given) | -8.43% | – | – |
| CC1CCC(C(C)C)C(OC(=O)c2ccccc2N)C1 (stereo not given) | -3.33% | – | – |
| O=S(=O)(O)c1cc(O)ccc1O | -12.6% | – | – |
| O=[N+]([O-])C(Br)(CO)CO | – | inactive | – |
| CCOC(=O)c1ccccc1C(=O)OCC | – | inactive | – |
| CC(C)CCC(=O)O[C@H]1CC[C@H]2[C@@H]3CCC4=CC(=O)CC[C@]4(C)[C@H]3CC[C@]12C | -25.5% | – | – |
| CCC1C(C)=NN=C(c2ccc(OC)c(OC)c2)c2cc(OC)c(OC)cc21 (stereo not given) | – | inactive | – |
| CCNCC(O)c1cccc(O)c1 (stereo not given) | -13.6% | – | – |
| NCC(O)c1cccc(O)c1 (stereo not given) | -19.3% | – | – |
| CN1[C@H]2CC[C@@H]1[C@@H](C(=O)O)[C@@H](OC(=O)c1ccccc1)C2 | -21.7% [at 114 µM] | – | – |
| O=P(O)(O)C(Cl)(Cl)P(=O)(O)O | -6.21% [at 5.25 µM] | – | – |
| CCCCCCCCCC(=O)O[C@H]1CC[C@H]2[C@@H]3CCC4=CC(=O)CC[C@]4(C)[C@H]3CC[C@]12C | -15.3% | – | – |
| O=C(O)C(Cl)(Cl)Cl | -27.9% | – | – |

| SMILES | activity change, negative = inhibition | outcome | Potency |
| --- | --- | --- | --- |
| CCC1(C)CC(=O)NC(=O)C1 | -21.5% [at 114 µM] | – | – |
| ClC1C(Cl)C(Cl)C(Cl)C(Cl)C1Cl (stereo not given) | – | inactive | – |
| O=C(NCNC(=O)NC1C(=O)NC(=O)N1CO)NC1C(=O)NC(=O)N1CO (stereo not given) | – | inactive | – |
| Cn1sc(Cl)cc1=O | -5.28% | – | – |
| CCCCNCC(O)c1ccc(O)cc1 (stereo not given) | – | inactive | – |
| CCCCC[C@@H](O)C1C(=O)OC(C)[C@H](O)/C=C/C=C/C=C/C=C/C=C(\C)C(O)C(O)C(O)C[C@H](O)C[C@H](O)C[C@H](O)C[C@H](O)C[C@@H]1O (stereo not given in full) | -29.9% | – | – |
| C[C@]12CC[C@H](OS(=O)(=O)O)CC1=CC[C@@H]1[C@@H]2CC[C@]2(C)C(=O)CC[C@@H]12 | -5.13% | – | – |
| CCOc1ccccc1-n1c(C(C)N2CCN(C(=O)COc3ccc(Cl)cc3)CC2)nc2ccccc2c1=O (stereo not given) | – | – | 10 µM (active) |
| O=C1OC2(c3cc(Br)c(O)cc3Oc3c2cc(Br)c(O)[c]3[Hg])c2ccccc21 (stereo not given) | – | – | 10 µM (active) |
| O=C/C=C/c1ccccc1 | -22.2% | – | – |
| CC1=C2C[C@H]3[C@@H](CC=C4C[C@@H](O)CC[C@@]43C)[C@@H]2CC[C@]12O[C@@H]1C[C@H](C)CN[C@H]1[C@H]2C | – | – | 17.8 µM (active) |
| Oc1ccc2c3c1O[C@H]1[C@@H](O)CC[C@@]4(O)[C@@H](C2)N(CC2CCC2)CC[C@]314 | 1.55% | – | – |
| CC[C@H](C)[C@H]1O[C@]2(C=C[C@@H]1C)C[C@@H]1C[C@@H](C/C=C(\C)[C@@H](O[C@H]3C[C@H](OC)[C@@H](O[C@H]4C[C@H](OC)[C@@H](O)[C@H](C)O4)[C@H](C)O3)[C@@H](C)/C=C/C=C3\CO[C@@H]4[C@H](O)C(C)=C[C@@H](C(=O)O1)[C@]34O)O2 | – | – | 10 µM (active) |
| C/C(=C\c1csc(C)n1)[C@@H]1C[C@@H]2O[C@]2(C)CCC[C@H](C)[C@H](O)[C@@H](C)C(=O)C(C)(C)[C@@H](O)CC(=O)O1 | -75.8% and -81.1% | – | – |
| CC(C)CCON=O | – | inactive | – |
| O=[N+]([O-])c1ccccc1 | -19.1% | – | – |
| COc1cc2c(cc1OC)[C@@]13CCN4CC5=CCO[C@H]6CC(=O)N2[C@H]1[C@H]6[C@H]5C[C@H]43 | -18.2% | – | – |
| c1ccc2sc(SNC3CCCCC3)nc2c1 | 2.84% [at 114 µM] | – | – |
| CC(=O)O[C@H]1CC[C@H]2[C@@H]3CCC4=CC(=O)CCC4=C3C=C[C@]12C | -33.2% | – | – |
| C[C@]12CC[C@H]3[C@@H](CCC4=C(O)C(=O)CC[C@@H]43)[C@@H]1CC[C@@H]2OC(=O)CCC1CCCC1 | -9.8% | – | – |
